Data published in PMC5540273 (PLoS ONE, 2017).

What was measured:
[1] = tested on: AAK1; details: concentration: 1 μM, replicates: in singlicate; n = 1
[2] = tested on: ABL1-nonphosphorylated; details: concentration: 1 μM, replicates: in singlicate; n = 1
[3] = tested on: ABL1-phosphorylated; details: concentration: 1 μM, replicates: in singlicate; n = 1
[4] = tested on: ABL2; details: concentration: 1 μM, replicates: in singlicate; n = 1
[5] = tested on: ACVR1B; details: concentration: 1 μM, replicates: in singlicate; n = 1
[6] = tested on: ACVR1; details: concentration: 1 μM, replicates: in singlicate; n = 1
[7] = tested on: ACVR2A; details: concentration: 1 μM, replicates: in singlicate; n = 1
[8] = tested on: ACVR2B; details: concentration: 1 μM, replicates: in singlicate; n = 1
[9] = tested on: ACVRL1; details: concentration: 1 μM, replicates: in singlicate; n = 1
[10] = tested on: T1, ADCK3; details: concentration: 1 μM, replicates: in singlicate; n = 1
T1 construct: gene CABC1

[11] = tested on: ADCK4; details: concentration: 1 μM, replicates: in singlicate; n = 1
[12] = tested on: AKT1; details: concentration: 1 μM, replicates: in singlicate; n = 1
[13] = tested on: AKT2; details: concentration: 1 μM, replicates: in singlicate; n = 1
[14] = tested on: AKT3; details: concentration: 1 μM, replicates: in singlicate; n = 1
[15] = tested on: T2, YSK4
T2 construct: gene MAP3K19

[16] = tested on: T3, YES
T3 construct: gene YES1

[17] = tested on: T4, p38-gamma
T4 construct: gene MAPK12

[18] = tested on: T5, YANK2
T5 construct: gene STK32B
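For %Inh in this document: KINOMEscan kinase panel screen.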
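For Kd in this document: kd values determined as follow-up on hits from a single-replicate KINOMEscan panel screen.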

| SMILES | %Inh [1] | %Inh [2] | %Inh [3] | %Inh [4] | %Inh [5] | %Inh [6] | %Inh [7] | %Inh [8] | %Inh [9] | %Inh [10] | %Inh [11] | %Inh [12] | %Inh [13] | %Inh [14] | Kd [15] | Kd [16] | Kd [17] | Kd [18] |
| --- | --- | --- | --- | --- | --- | --- | --- | --- | --- | --- | --- | --- | --- | --- | --- | --- | --- | --- |
| COc1cccc(-n2cnc3c(N)ncnc32)c1 [SKF-97416] | 0% | 56% | 46% | 8% | 22% | 0% | 3% | 0% | 11% | 0% | 8% | 1% | 0% | 22% | – | – | – | – |
| O=C(Nc1n[nH]c2nc(-c3ccccc3)c(Br)cc12)C1CC1 [SB-708998] | 8% | 43% | 11% | 2% | 0% | 21% | 24% | 7% | 21% | 4% | 1% | 7% | 4% | 0% | 0.64 µM | – | – | – |
| COc1cc(OC)cc(-c2cc3cnc(N)nc3nc2NC(=O)NC(C)(C)C)c1 | 15% | 39% | 0% | 0% | 10% | 0% | 0% | 0% | 0% | 0% | 0% | 4% | 11% | 24% | – | > 10 µM | – | – |
| COc1ccc(-c2cc3c(C)nc(N)nc3n([C@H]3CC[C@H](O)CC3)c2=O)cn1 | 0% | 0% | 0% | 0% | 0% | 0% | 0% | 0% | 0% | 0% | 0% | 0% | 0% | 0% | – | – | > 10 µM | – |
| COc1ccc(-c2cc3c(C)nc(N)nc3n([C@H]3CC[C@H](OCCO)CC3)c2=O)cn1 | 0% | 0% | 0% | 0% | 9% | 4% | 0% | 0% | 0% | 0% | 0% | 6% | 0% | 1% | – | – | – | – |
| Nc1ncnc2c1ncn2-c1cccc2ccccc12 [SKF-97184] | 0% | 46% | 26% | 0% | 0% | 0% | 0% | 0% | 26% | 0% | 52% | 8% | 0% | 0% | – | – | – | > 10 µM |
| CCCNC(=O)Nc1ccc(Oc2ncnc3ccn(C)c23)cc1 | 13% | 30% | 6% | 4% | 13% | 0% | 2% | 0% | 0% | 0% | 0% | 7% | 8% | 0% | – | – | – | – |
| COc1ccc(-n2cnc3c(N)ncnc32)cc1 [SKF-97236] | 15% | 28% | 1% | 10% | 21% | 7% | 35% | 32% | 10% | 0% | 0% | 0% | 1% | 11% | – | – | – | – |
| Cc1cccc(-c2nc(Nc3ccc4c(cnn4C)c3)c3ccccc3n2)n1 [GW876731] | 0% | 0% | 0% | 0% | 64% | 0% | 2% | 0% | 0% | 8% | 4% | 21% | 0% | 20% | – | – | – | – |
| Nc1nccc2scc(-c3ccc4c(c3)CCN4C(=O)Cc3ccccc3)c12 [GSK2576924] | 8% | 0% | 0% | 1% | 0% | 10% | 42% | 0% | 0% | 13% | 0% | 0% | 11% | 0% | – | – | – | – |
| CCCC(=O)Nc1n[nH]c2ncc(-c3cccc4ccccc34)cc12 [SB-642057] | 27% | 0% | 27% | 11% | 0% | 26% | 0% | 9% | 59% | 5% | 5% | 0% | 39% | 0% | – | – | – | – |
| COc1cc2ncn(-c3cc(OCc4ccncc4Br)c(C(N)=O)s3)c2cc1OC [GW854278] | 17% | 15% | 0% | 5% | 9% | 5% | 8% | 2% | 0% | 15% | 0% | 0% | 0% | 0% | – | – | – | – |
| Nc1n[nH]c2nnc(-c3ccccc3)c(-c3ccccc3)c12 [GW554060] | 0% | 0% | 0% | 9% | 0% | 21% | 0% | 0% | 0% | 27% | 36% | 0% | 16% | 0% | – | – | – | – |
| COc1cc(Nc2ccnc3ccc(C(F)(F)F)cc23)cc(OC)c1OC [GW577382] | 8% | 27% | 19% | 28% | 0% | 67% | 0% | 0% | 52% | 86% | 54% | 0% | 20% | 0% | – | – | – | – |
| COc1cc2ncn(-c3cc(OCCCc4ccccc4)c(C(N)=O)s3)c2cc1OC [GSK205189] | 35% | 0% | 0% | 5% | 0% | 0% | 0% | 0% | 0% | 24% | 3% | 0% | 2% | 0% | – | – | – | – |
| CCC(=O)c1c(-c2ccccc2)c2cc(Cl)ccc2c(=O)n1Cc1ccc(C(=O)O)cc1 | 0% | 30% | 0% | 15% | 0% | 11% | 0% | 0% | 0% | 0% | 0% | 0% | 0% | 0% | – | – | – | – |
| Cc1ccc(Oc2ccc(Nc3ncnc4cc[nH]c34)cc2C)cn1 | 0% | 19% | 0% | 0% | 27% | 2% | 0% | 0% | 0% | 16% | 0% | 17% | 0% | 0% | – | – | – | – |
| Nc1n[nH]c2ncc(-c3ccccc3)cc12 [SB-517081] | 36% | 0% | 18% | 17% | 0% | 8% | 0% | 5% | 0% | 7% | 19% | 0% | 12% | 0% | – | – | – | – |
| CCC(=O)c1c(-c2ccccc2)c2cc(Cl)ccc2c(=O)n1Cc1cc(C(=O)NC2CC2)n(C)n1 | 20% | 20% | 0% | 9% | 0% | 0% | 0% | 0% | 0% | 0% | 10% | 0% | 7% | 0% | – | – | – | – |
| Cc1ccccc1COc1cc(-n2cnc3cc(Cl)ccc32)sc1C(N)=O [GW813349] | 2% | 9% | 14% | 13% | 0% | 0% | 10% | 19% | 3% | 12% | 0% | 0% | 3% | 6% | – | – | – | – |
| Nc1ncnc2c1ncn2-c1ccc(Cl)cc1 [AH2635] | 0% | 0% | 0% | 0% | 0% | 3% | 0% | 16% | 0% | 24% | 33% | 0% | 0% | 0% | – | – | – | – |
| CCc1ccc(-c2ccc3c(c2)-c2nn(C)cc2S(=O)(=O)N3C)cc1 | 19% | 31% | 0% | 0% | 0% | 0% | 21% | 1% | 0% | 0% | 0% | 0% | 3% | 0% | – | – | – | – |
| COc1cccc(C2=C(Nc3cccc(C(=O)O)c3)C(=O)NC2=O)c1 [SB-390770] | 3% | 0% | 0% | 6% | 18% | 15% | 17% | 40% | 4% | 0% | 8% | 2% | 0% | 0% | – | – | – | – |
| COc1cc2nccc(Nc3ccc(OCc4ccc(NC(C)=O)cc4)cc3)c2cc1OC.Cl [GW440135] | 0% | 17% | 0% | 4% | 0% | 25% | 0% | 1% | 4% | 15% | 23% | 6% | 0% | 0% | – | – | – | – |
| COC(=O)c1c(-c2ccccc2)c2cc(Br)ccc2c(=O)n1Cc1ccc(NC(=O)CCC(=O)O)cc1 | 13% | 38% | 0% | 18% | 0% | 0% | 0% | 0% | 0% | 0% | 0% | 12% | 11% | 0% | – | – | – | – |
| CCC(=O)c1c(-c2ccccc2)c2cc(Cl)ccc2c(=O)n1Cc1cc(S(C)(=O)=O)n(CCC(C)(C)O)n1 | 25% | 6% | 3% | 9% | 10% | 2% | 0% | 9% | 17% | 27% | 1% | 0% | 14% | 17% | – | – | – | – |
| CCC(=O)c1c(-c2ccccc2)c2cc(Cl)ccc2c(=O)n1Cc1cc(S(C)(=O)=O)n(CC(N)=O)n1 | 0% | 44% | 9% | 0% | 0% | 0% | 14% | 0% | 0% | 29% | 0% | 0% | 0% | 0% | – | – | – | – |
| Cc1cc(Nc2nc(-c3cccc(C)n3)nc3ccccc23)ccn1 [GW872411] | 0% | 52% | 13% | 0% | 73% | 0% | 2% | 13% | 0% | 0% | 0% | 0% | 0% | 2% | – | – | – | – |
